# Assay outcomes from PubChem BioAssay.
# KDM5B inhibitor: Primary screen for KDM5B Histone Demethylases FDH-coupled qHTS | KDM5B demethylase, FDH-coupled NADH fluorescence (FDH is formaldehyde dehydrogenase) | Lysine-specific demethylase 5B (Homo sapiens), Q9UGL1 | 2.6% of 220,000 active | Potency, µM (top dose mostly 57.7 µM), most hits filed as inhibitors; active = well fitted inhibition curve with a large enough effect; also: nearly all actives have a fitted effect of over 70% in size
#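 Here, H3K4me3 peptide (12.5 µM in substrate mix) is demethylated by KDM5BΔAP, 200 nM final, after 10 min compound exposure. Formaldehyde product is coupled through FDH (0.25 U/mL in mix) to NADH fluorescence; 30-min ΔRFU feeds dose-response curves.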
# Numbers stand for hits; i = inactive. The sample as a whole holds a higher share of hits than the screen did.
SMILES,KDM5B inhibitor
CCN1CC(c2ccccc2)CC2(CCN(Cc3cnc(SC)nc3)CC2)C1 (stereo not given),i
O=C(c1ccc2c(c1)OCO2)N1CC2CC(C1)[C@H]1CCCC(=O)N1C2 (stereo not given in full),i
CN(C)C[C@@H]1CN(c2ccncn2)C[C@H]1NS(=O)(=O)Cc1cccc(F)c1,i
Cc1noc(C)c1-c1cc2c(cc(C)n2CCN(C)C)c(-c2cccc(O)c2)n1,i
CN(Cc1ccccc1)C(=O)C[C@@H]1c2nc(NC(=O)C(C)(C)C)sc2C[C@@H]2[C@](C)(CO)[C@H](O)CC[C@]21C,i
FC(F)(F)CN1C2CCC1CN(c1cnccn1)C2,i
O=c1c2c(n(Cc3cccnc3)n1CCc1ccccc1)CN(CC1CCOC1)CC2 (stereo not given),35.5µM
CCOC(=O)c1cc(-c2ccc(S(=O)(=O)Nc3cccc(Cl)c3C)s2)on1,i
Cc1nc2cc(NC(=O)C3CC(=O)N(C4CC4)C3)ccc2o1 (stereo not given),i
Cc1cc(C)cc(NC(=O)CSc2ncc(CO)n2CC(=O)NC(C)C)c1,i
CCOC(=O)COc1cc(OCc2ccccc2)c2c(=O)cc(-c3ccccc3)oc2c1,i
N#CC(C(=O)NCc1ccccc1)C(=O)c1cccc(C(F)(F)F)c1 (stereo not given),i
CC(=O)NCCNC(=O)c1cc2cc(C)ccc2nc1C,i
COc1ccc(S(=O)(=O)N2C[C@@H]3C[C@H](C2)c2ccc(-c4cccc(C(F)(F)F)c4)c(=O)n2C3)cc1,32µM
Cc1ccc(CCNC(=O)CN2C(=O)CN(C(=O)NCc3ccccc3)c3ccccc32)cc1,i
CC1(C(=O)NCc2ccc(F)cc2)COCc2cnc(Nc3ccccc3)nc21 (stereo not given),i
COc1nc(C(=O)NCCCN2CCCC2=O)cc2ccccc12,i
CC(C)c1nc2nccc(-c3ccsc3)n2n1,25µM
COCCOc1cc(-c2noc([C@@H]3CCCN3CC3CC3)n2)ccn1,i
O=C(Cc1cccc2ccccc12)N(Cc1ccc2cc[nH]c2c1)C1CC1,i
Cc1ccc(CC(=O)Nc2ccc(C(=O)N3CCCCC3)cc2)cc1,i
Cc1ccc(-c2cc3c(=O)n(CCNC(=O)c4ccc(F)c(F)c4)ccn3n2)c(C)c1,i
COc1cccc(C(=O)NCCn2ccn3nc(-c4ccc(C)c(C)c4)cc3c2=O)c1,i
CC1=CC(=O)C2(CCCCC2)NC1,i
O=C(Nc1cccc(C(F)(F)F)c1)C1=CCN(Cc2ccccc2F)CC1,i
SMILES,KDM5B inhibitor
COc1ccccc1C(=O)NC[C@@H]1CC[C@H]2C[C@@H]1C2(C)C,i
CC(=O)Nc1cccc(CNC(=O)/C=C/c2sccc2C)c1,i
O=C(CCc1ccsc1)NC1CCCC1,i
CC(C)(C)c1ccc(C(=O)NCC(c2cccs2)N2CCCC2)cc1 (stereo not given),i
CC(NC(=O)c1ccc(-c2nnc3ccc(NC(=O)C4CCC4)cn23)cc1)c1cccs1 (stereo not given),28µM
O=C1CCCCC(Cc2ccccc2)(C(=O)NCc2cccc(F)c2)N1 (stereo not given),i
O=C(NCC(F)F)c1cc(Br)cn2ccnc12,40µM
O=C(CN1CCc2ccccc2C1)N1N=C(c2ccco2)CC1c1ccco1 (stereo not given),i
C=CCNC(=S)Nc1ccccc1F,i
CCOc1ccc(S(=O)(=O)Nc2cc(C(=O)N(C)CC(=O)NC)ccc2N2CCNCC2)cc1,i
Cn1c(=O)c2c(nc(N3CCC(Cc4ccccc4)CC3)n2CC(=O)O)n(C)c1=O,i
COCCNc1nc(C)nc2c1CCN(C(=O)c1ccoc1)CC2,i
O=C(Cc1c(Cl)cccc1Cl)OCc1cccc([N+](=O)[O-])c1,i
COc1ccc(/C=C/c2ccc3c(c2)C(=O)N2CC[C@H](NC(=O)COCC(=O)O)[C@H]2C(=O)N3)cc1,22µM
CC(C)N1CC[C@@H]2[C@H]1C(=O)NC[C@H](CCC(=O)N1CCN(c3ccccc3)CC1)N2C,i
CN(C)c1ccc(C(=O)NC2CCN(c3cc(-c4ccccc4)[nH]n3)C2)cc1 (stereo not given),14µM
O=C(NC1CCN(c2nc3ncccc3o2)CC1)C1CCCC1,35.5µM
CCCCc1ncc(-c2c(-c3ccccc3)ncn2CCC2CCCN2C)[nH]1 (stereo not given),10µM
C#CCNC(=O)c1csc(-c2ccc(C)cc2)n1,i
CCc1ccc(NC(=O)C2CC(=O)N(c3n[nH]c4cccc(F)c34)C2)cc1 (stereo not given),35µM
COc1ccc(NC(=O)N2CCN(c3nc(C)cc(N4CCOCC4)n3)CC2)cc1,i
C=C(C)CC1Cc2c(Br)cccc2C(CC(=C)C)N1 (stereo not given),i
COc1cccc(-n2ccn3c(SCC(=O)N4CCN(c5ccc(F)cc5)CC4)nnc3c2=O)c1,i
O=C(CN1C(=O)c2ccccc2C1=O)Nc1cnc2ccccc2c1,i
COc1ccc(NC(C)c2nc(-c3cccs3)no2)cc1 (stereo not given),i
SMILES,KDM5B inhibitor
O=C(NCCc1cccnc1)c1cccc(F)c1,i
COCCNc1cc(-c2noc([C@@H]3CCCN3Cc3ccccn3)n2)ccn1,31.6µM
O=C(O)CCn1ncc2cc(OCc3ccc(-c4cccc(CO)c4)cc3)ccc21,i
CCOc1ccc(NC(=O)C(=O)c2c(C)n(C)c3ccccc23)cc1,i
CCn1c(=O)c2ccnn2c2ccc(C(=O)NCCc3cccnc3)cc21,32µM
COc1cc2ncnc(N3CC4CCC(C3)N4CC(F)(F)F)c2cc1OC,i
CCCc1noc(-c2ccn3c(CNC(=O)c4ccccc4F)nnc3c2)n1,8.9µM
CCN(CC)C(=O)c1cc(-c2ccc(C)s2)nc2ccccc12,i
Cc1ccccc1OCC(=O)NCc1nnc2c(-c3nc(C4CC4)no3)cccn12,i
CC1CCCC(NC(=O)CCCc2cccs2)C1C (stereo not given),i
Cc1noc(C)c1COc1ccc(C(=O)N[C@@H]2CN(C(=O)Nc3cccc(C(F)(F)F)c3)CCC[C@H]2O)cc1,i
Cc1ccc(-n2cccc2/C=C(/C#N)c2ccc(F)cc2)cc1,i
CCn1ncc(CN2CCCC(c3nc(C(C)C)no3)CCNC(=O)CC2)c1C (stereo not given),i
CCNC(=O)CC1C(=O)N(c2cccc(C)c2)C(=O)N1CCC(C)C (stereo not given),i
CCN(C)C(=O)C(C)N1CCc2onc(-c3ccc(-c4ccccc4)cc3)c2C1 (stereo not given),25.1µM
COCCNc1ncc(-c2cccc(C(C)=O)c2)c2c1OCC2,i
O=C(Nc1ccc(Cl)cc1)c1ccc2c(c1)n(Cc1ccccc1)c(=O)c1ccnn12,20µM
Cc1ccc2nc(NC(=O)CCc3ncc(-c4ccccc4Cl)o3)sc2c1,i
COc1ccccc1-c1cc(C(=O)N(C)C)c2cnn(C)c2n1,i
CCN1CCN(C(=O)c2ccc(-c3nnc4ccc(NC(=O)C5CC5)cn34)cc2)CC1,28µM
O=S(=O)(c1cccnc1)N1CCCCC1CCc1cccs1 (stereo not given),i
COCc1nc(C2CCN(C(=O)c3n[nH]c4ccccc34)C2)no1 (stereo not given),i
COCCC(=O)N[C@@H]1CN(Cc2ccccc2)C[C@H]1CN(C)C,i
COc1ccccc1-c1cc(NC(=O)C(C)OCC2CC2)n[nH]1 (stereo not given),i
Cc1[nH]c2ccc(F)cc2c1CC(=O)N1CCCC1,i
